PubChem BioAssay (NCATS)
Results filed as inconclusive are left out. A call without a number means that no potency is given here. Active and inactive are the calls of the source. Calls come from the whole dose curve; as a rule, active = well fitted cell-killing curve with a large enough effect; inconclusive = small, poorly fitted or top-dose-only effect, or effect the other way; inactive = flat fitted curve, though single readings scatter.

Each compound was assayed on JEG-3 (assay: Primary qHTS to identify gynecologic anti-cancer compounds using libraries of approved drugs and bioactive compounds (AID 1345084; note: nearly all actives have a fitted effect of over 55% in size)). Settings: Gynecologic cancer cell panel viability, ATPlite luminescence, 48 h; series mostly up to 57.5 µM.
How it was run: (§1)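 Cytotoxicity screen measuring ATP content by luciferase luminescence. Each compound is applied at five concentrations for 48 h at 37 C with 5% CO2.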

Structure (SMILES)	Potency
O=C(Nc1ccc2[nH]c(=O)oc2c1)C(=O)N1CCC(Cc2ccc(F)cc2)CC1	inactive
Cc1ccc(F)cc1S(=O)(=O)N[C@@H]1CCN(Cc2ccc(OC(C)C)cc2)C1	inactive
C#CCNCc1cc2cc(OCc3ccccc3)ccc2[nH]1	inactive
C[C@@H](c1ccc2nccn2c1)n1nnc2ncc(-c3cnn(C)c3)nc21	inactive
CN(C)CCC(CSc1ccccc1)Nc1ccc(S(=O)(=O)NC(=O)c2ccc(N3CCN(Cc4ccccc4-c4ccc(Cl)cc4)CC3)cc2)cc1[N+](=O)[O-] (centres undefined)	inactive
C=CC(=O)Nc1cc(-n2c(=O)ccc3cnc4ccc(-c5ccc(NS(C)(=O)=O)cc5)cc4c32)ccc1C	inactive
O=C(Nc1ccc(-n2nc(C(F)(F)F)cc2C(F)(F)F)cc1)c1ccncc1F	inactive
CS/C=C/C(=O)O[C@@H]1CCC2=CC(=O)C(=C(C)C)C[C@]2(C)[C@H]1C	inactive
C=CC(=O)N1CCC(Oc2cc3c(Nc4ccc(Cl)c(Cl)c4F)ncnc3cc2OC)CC1	inactive
CCOC(=O)N1CCC(CN(Cc2ccc(Cl)cc2)Cc2ccc([N+](=O)[O-])s2)C1 (centres undefined)	inactive
Cc1cc(-c2cc(OC(=O)c3ccccc3)ccc2Cl)cc2nnc(Nc3ccc(OCCN4CCCC4)cc3)nc12	inactive
CC12CCC(OC3OC(CO)C(O)C(O)C3OC3OC(CO)C(O)C(O)C3O)CC1CCC1C2CCC2(C)/C(=C3/COC(=O)C3)CCC12O (centres undefined)	inactive

What follows are compounds tested on OV90 in the same assay as above. Settings: Gynecologic cancer cell panel viability, ATPlite luminescence, 48 h; series mostly up to 57.5 µM.
How it was run: as §1

Structure (SMILES)	Potency
O=C(Nc1ccc2[nH]c(=O)oc2c1)C(=O)N1CCC(Cc2ccc(F)cc2)CC1	inactive
Cc1ccc(F)cc1S(=O)(=O)N[C@@H]1CCN(Cc2ccc(OC(C)C)cc2)C1	inactive
C#CCNCc1cc2cc(OCc3ccccc3)ccc2[nH]1	inactive
C[C@@H](c1ccc2nccn2c1)n1nnc2ncc(-c3cnn(C)c3)nc21	inactive
C=C1C(=O)OC2CC(C)=C(C(C)CCCOC(C)=O)C(OC(=O)CC(C)CC)C12 (centres undefined)	inactive
C=CC(=O)Nc1cc(-n2c(=O)ccc3cnc4ccc(-c5ccc(NS(C)(=O)=O)cc5)cc4c32)ccc1C	inactive
O=C(Nc1ccc(-n2nc(C(F)(F)F)cc2C(F)(F)F)cc1)c1ccncc1F	inactive
O=C(N[C@@H]1CCCc2c1cnn2-c1ccc(F)cc1F)c1ccccn1	inactive
CS/C=C/C(=O)O[C@@H]1CCC2=CC(=O)C(=C(C)C)C[C@]2(C)[C@H]1C	inactive
CC(=O)OC1CCC2(C)C(CCC3(C)C2CC=C2C4C(C)C(C)CCC4(C)CCC23C)C1(C)C(=O)O (centres undefined)	inactive
CCOC(=O)N1CCC(CN(Cc2ccc(Cl)cc2)Cc2ccc([N+](=O)[O-])s2)C1 (centres undefined)	inactive
Cc1cc(-c2cc(OC(=O)c3ccccc3)ccc2Cl)cc2nnc(Nc3ccc(OCCN4CCCC4)cc3)nc12	inactive
